Here are results for 13 molecules from PubChem BioAssay.

A short description of experiment [1]: HepG2 liver cancer cell viability effects, profiling panel, resazurin fluorescence, 24 h, PK04 Diversity Set (AID 1172). Further: test concentration not given here. Conditions: higher = more signal. A general note: The colour change of resazurin is a common sign of viable cells or microbes.
A short description of experiment [2]: basal S. cerevisiae growth modulation, no modifier, primary screen, OD600, strain BY4716, 24 h, basal condition (AID 1173). The conditions noted are these: OD600, 24 h, higher = more signal, called active from +8 up or from −8 down.
A short description of experiment [3]: MM1S myeloma cell viability, profiling panel, resazurin fluorescence, basal, 24 h, PK04 Diversity Set (AID 1174).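 Further: MM1S multiple myeloma cell line; test concentration not given here.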 The conditions noted are these: higher = more signal, called active from +8 up or from −8 down.
The target in experiment [4] is Dihydroorotate dehydrogenase (quinone), mitochondrial (Plasmodium falciparum (isolate 3D7)) (UniProt Q08210). As to the kind of experiment: PfDHODH enzyme inhibitors, primary screen, biochemical, C-terminal His tag, absorbance 600 nm (AID 1175).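 Further: recombinant parasite enzyme with a five histidine tag at its C terminus; test concentration not given here.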 The conditions noted are these: DCIP absorbance 600 nm, higher = more signal, called active from +8 up or from −8 down.
Chain of Dihydroorotate dehydrogenase (quinone), mitochondrial (Plasmodium falciparum (isolate 3D7)) (Q08210 whole entry, looked up): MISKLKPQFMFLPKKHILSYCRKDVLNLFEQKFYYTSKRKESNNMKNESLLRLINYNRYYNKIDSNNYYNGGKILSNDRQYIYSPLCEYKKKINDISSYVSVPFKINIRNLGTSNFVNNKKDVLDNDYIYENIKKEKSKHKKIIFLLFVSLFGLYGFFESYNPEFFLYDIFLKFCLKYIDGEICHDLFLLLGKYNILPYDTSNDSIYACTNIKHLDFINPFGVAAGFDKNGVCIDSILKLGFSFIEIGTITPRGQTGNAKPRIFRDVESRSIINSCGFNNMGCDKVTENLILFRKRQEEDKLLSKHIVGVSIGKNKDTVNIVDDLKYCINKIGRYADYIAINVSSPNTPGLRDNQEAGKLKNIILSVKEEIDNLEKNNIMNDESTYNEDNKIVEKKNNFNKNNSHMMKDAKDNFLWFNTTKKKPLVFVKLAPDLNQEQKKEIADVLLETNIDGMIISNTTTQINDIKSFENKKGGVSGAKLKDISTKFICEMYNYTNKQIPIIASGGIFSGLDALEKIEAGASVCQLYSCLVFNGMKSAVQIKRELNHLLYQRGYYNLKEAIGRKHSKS
Experiment [5] in a line: P. aeruginosa biofilm formation inhibitors, primary screen, strain PAO1, LB-PBS medium, absorbance 600 nm (AID 1176). Further: test concentration not given here. The conditions noted are these: P. aeruginosa PAO1 growth/biofilm, A600, 12 h; higher = more signal.
Experiment [6] can be described thus: S. cerevisiae RM11-1a growth modifiers, primary screen, strain RM11-1a, OD600, basal, 24 h (AID 1177).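 Further: cultures grown under basal conditions with no added stressor; test concentration not given here.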 Conditions: OD600, 24 h, higher = more signal, called active from +8 up or from −8 down.
A short description of experiment [7]: E. coli acrAB mutant growth effects, primary screen, E. coli filamentation inducers, strain DRC39, OD650, 24 h (AID 1178).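 Further: growth measured as culture turbidity by optical density at 650 nm; test concentration not given here.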 Conditions: higher = more signal, called active from +8 up or from −8 down.
A short description of experiment [8]: E. coli acrAB mutant growth effects, primary screen, E. coli filamentation inducers, strain DRC39, OD650, 48 h (AID 1179).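 Further: screen aims at cell division blockers that make cells filament.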 Conditions: E. coli DRC39 delta-acrAB growth, higher = more signal, called active from +8 up or from −8 down.
Experiment [9] can be described thus: RPMI8226 myeloma cell viability, profiling panel, resazurin fluorescence, basal, 24 h, PK04 Diversity Set (AID 1180).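 Further: RPMI8826 multiple myeloma cell line at 5000 cells per well; test concentration not given here.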 The conditions noted are these: higher = more signal.
Experiment [10] deals with E3 ubiquitin-protein ligase XIAP (Homo sapiens) (UniProt P98170). As to the kind of experiment: XIAP binders, primary screen, biophysical, small-molecule microarray, fluorescence 635 nm (AID 1181).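 Further: score merges 667 nm emission and signal to noise over triplicate slides.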 The conditions noted are these: small-molecule microarray binding, higher = more signal.
Chain of E3 ubiquitin-protein ligase XIAP (Homo sapiens) (P98170 whole entry, looked up): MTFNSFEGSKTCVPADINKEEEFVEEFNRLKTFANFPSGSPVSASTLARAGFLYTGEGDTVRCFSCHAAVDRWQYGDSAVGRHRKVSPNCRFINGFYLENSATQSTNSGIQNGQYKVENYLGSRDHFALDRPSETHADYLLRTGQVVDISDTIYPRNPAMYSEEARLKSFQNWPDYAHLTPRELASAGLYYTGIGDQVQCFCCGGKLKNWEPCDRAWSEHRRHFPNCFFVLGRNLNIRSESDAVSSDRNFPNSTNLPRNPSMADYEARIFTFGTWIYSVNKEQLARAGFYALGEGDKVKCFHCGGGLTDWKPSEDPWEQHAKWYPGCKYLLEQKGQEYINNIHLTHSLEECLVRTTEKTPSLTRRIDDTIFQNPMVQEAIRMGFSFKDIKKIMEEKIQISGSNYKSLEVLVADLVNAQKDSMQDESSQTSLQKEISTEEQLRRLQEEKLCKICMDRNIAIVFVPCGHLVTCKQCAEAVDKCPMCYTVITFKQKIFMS

The source made the active and inactive calls. Unless noted, how the calls were made is not given here.

For `C=CCN1Cc2ccccc2[C@@H]2OC(c3ccc(OCCCO)cc3)=N[C@]2(CCS(=O)(=O)c2ccccc2)C1=O`, the z-score in [1] is 0.277; in [2] it was 1.28 (inactive); in [3] it was -0.751 (inactive); in experiment [5] it was 1.4 (inactive); in experiment [6], 1.38 (inactive); in [7], 0.61 (inactive). The z-score in experiment [8] was 0.713 (inactive); in [9], -0.764. For the same molecule, the composite z-score in experiment [4] is 0.651 (inactive); in [10] it was -0.123.

Turning to `COc1cc2c(cc1OC)CN(C(=O)[C@H]1[C@@H]3C(=O)O[C@@H](c4ccccc4)[C@@H](c4ccccc4)N3[C@@H](c3ccccc3OCCO)[C@]13C(=O)Nc1ccc(C#CCCO)cc13)CC2`, the z-score is 0.51 in experiment [1]; 1.69 (inactive) in [2]; -0.442 (inactive) in experiment [3]; 1.54 (inactive) in experiment [5]; 3.11 (inactive) in [6]; -0.456 (inactive) in experiment [7]. Besides, the z-score was -0.542 (inactive) in experiment [8] and -0.0397 in experiment [9]. Also, the composite z-score in experiment [4] is 0.749 (inactive); in experiment [10] it was -0.152.

In the case of `C#CCN1[C@H](/C=C/C2CC2)[C@H](Cc2ccccc2)OC(=O)[C@@H]1Cc1ccccc1`, the z-score was 0.512 in experiment [1]; 0.169 (inactive) in experiment [2]; 0.214 (inactive) in [3]; -0.283 (inactive) in [5]; 0.0319 (inactive) in experiment [6]; -0.463 (inactive) in [7]. For the same molecule, the z-score was -0.144 (inactive) in experiment [8] and 0.454 in experiment [9]. In addition, the composite z-score in [4] is -0.627 (inactive); in experiment [10], 0.0853.

As for `COCCOC(=O)N1C(=O)[C@@]2(c3cc(C#CC4(O)CCCCCC4)ccc31)[C@H](C(=O)Nc1nc3ccccc3s1)[C@H]1C(=O)O[C@H](c3ccccc3)[C@H](c3ccccc3)N1[C@@H]2c1ccc(OCCO)cc1`, the z-score is -0.0451 in [1]; 1.16 (inactive) in experiment [2]; -0.584 (inactive) in experiment [3]; 2.69 (inactive) in experiment [5]; 3 (inactive) in experiment [6]; -0.451 (inactive) in experiment [7]. Further, the z-score in [8] is -0.976 (inactive); in experiment [9], -0.523. Besides, the composite z-score in [4] was 0.901 (inactive); in [10] it was 0.0073.

As to `COc1ccc(CCNC(=O)[C@@]2(C)c3ccccc3C(=O)N(c3ccc(C)cn3)[C@H]2c2ccc(CO)cc2)cc1`, the z-score was 0.437 in [1]; -0.673 (inactive) in experiment [2]; 0.978 (inactive) in [3]; -0.301 (inactive) in [5]; 0.0798 (inactive) in experiment [6]; 0.0083 (inactive) in [7]. Besides, the z-score was 0.737 (inactive) in [8] and 0.933 in experiment [9]. The results for the composite z-score in experiment [4] and in [10] were -0.907 (inactive) and -0.0838, respectively.

As to `COC(=O)[C@]1(Cc2ccccc2)N=C(c2ccc(OCCCO)cc2)O[C@@H]1c1ccccc1N=[N+]=[N-]`, the z-score was -2.66 in experiment [1]; -1.45 (inactive) in experiment [2]; -4.47 (inactive) in experiment [3]; 1.69 (inactive) in experiment [5]; 0.285 (inactive) in experiment [6]; 0.2 (inactive) in [7]. Also, the z-score in experiment [8] was -1.19 (inactive); in experiment [9], -7.02. Besides, the values for the composite z-score in [4] and in experiment [10] were 1.16 (inactive) and 0.336, respectively.

Take `C=CCNC(=O)[C@H]1[C@@H]2C(=O)O[C@@H](c3ccccc3)[C@@H](c3ccccc3)N2[C@@H](c2ccc(O)cc2)[C@]12C(=O)Nc1ccc(C#CCCO)cc12`: the z-score is 1.13 in [1]; 0.189 (inactive) in experiment [2]; 1.16 (inactive) in experiment [3]; -0.42 (inactive) in experiment [5]; 0.957 (inactive) in experiment [6]; 0.516 (inactive) in [7]. The figures for the z-score in experiment [8] and in experiment [9] were 0.567 (inactive) and 1.08, respectively. Besides, the composite z-score in experiment [4] was 0.0992 (inactive); in [10], -0.198.

For `[N-]=[N+]=NCc1ccccc1[C@H]1OC(c2ccc(OCCCO)cc2)=N[C@@]1(Cc1ccccc1)C(=O)N1CCCCC1`, the z-score was 0.804 in experiment [1]; -1.95 (inactive) in experiment [2]; -1.71 (inactive) in [3]; -0.441 (inactive) in [5]; -0.923 (inactive) in experiment [6]; 1.29 (inactive) in experiment [7]. Further, the z-score was 1.25 (inactive) in [8] and -0.941 in experiment [9]. The composite z-score is 0.451 (inactive) in experiment [4] and -0.0622 in experiment [10].

Take `CCCCCCc1nc(-c2ccc(-c3ccc(Cl)c(Cl)c3)o2)cc2c1[Si](C(C)C)(C(C)C)O[C@H]2c1ccccc1`: the z-score was 1.32 in experiment [1]; -0.911 (inactive) in [2]; 0.551 (inactive) in experiment [3]; -0.771 (inactive) in experiment [5]; -0.361 (inactive) in experiment [6]; 0.708 (inactive) in [7]. The figures for the z-score in [8] and in experiment [9] were 0.447 (inactive) and 0.0719, respectively. In addition, the composite z-score was -0.206 (inactive) in experiment [4] and -0.0641 in experiment [10].

Consider `COCCCNC(=O)[C@@H]1c2ccccc2C(=O)N(Cc2ccccc2)[C@H]1c1ccc(CO)cc1`, for which the z-score in experiment [1] is 0.0319; in experiment [2], -0.141 (inactive); in experiment [3], 0.0771 (inactive); in experiment [5], 0.0993 (inactive); in experiment [6] it was -0.575 (inactive); in experiment [7], 0.38 (inactive). Moreover, the z-score was 0.0879 (inactive) in [8] and 0.279 in [9]. For the same molecule, the values for the composite z-score in [4] and in experiment [10] were -0.62 (inactive) and -0.0663, respectively.

In the case of `CCOC(=O)C[C@H]1[C@H](OC(=O)c2ccc(-c3ccccc3)cc2)[C@@H](NC(=O)c2ccccc2)c2cc(OCCCO)ccc2N1C(=O)Cc1ccc(OC)cc1`, the z-score in [1] was -0.161; in experiment [2] it was 0.742 (inactive); in experiment [3] it was 0.393 (inactive); in experiment [5] it was 0.845 (inactive); in experiment [6] it was 1.47 (inactive); in experiment [7], 0.835 (inactive). Also, the z-score in experiment [8] was 0.451 (inactive); in experiment [9] it was -0.041. Besides, the composite z-score in experiment [4] is 0.593 (inactive); in experiment [10], -0.0936.

`CCCC(=O)N(CCc1c[nH]c2ccccc12)[C@@H]1CC(C(=O)NCCO)=C[C@H](Oc2c(I)cc(CO)cc2OC)[C@H]1O`: the z-score was 0.627 in experiment [1]; -1.22 (inactive) in [2]; -0.176 (inactive) in [3]; 0.789 (inactive) in [5]; 0.152 (inactive) in experiment [6]; 0.336 (inactive) in experiment [7]. The figures for the z-score in [8] and in experiment [9] were 0.582 (inactive) and 0.114, respectively. For the same molecule, the results for the composite z-score in experiment [4] and in [10] were 0.0595 (inactive) and -0.222, respectively.

For the molecule `[N-]=[N+]=Nc1ccccc1C[C@@]1(C(=O)N2CCCCC2)N=C(c2ccc(OCCCO)cc2)O[C@@H]1c1ccccc1`, the z-score in experiment [1] is 1.9; in [2], -2.84 (inactive); in experiment [3], -0.351 (inactive); in [5], 3.16 (inactive); in experiment [6] it was 0.076 (inactive); in [7] it was 1.38 (inactive). Besides, the z-score is 0.887 (inactive) in [8] and -0.0538 in [9]. Moreover, the composite z-score in experiment [4] is 0.496 (inactive); in [10], -0.236.
